# Sampled rows, rich in hits. Any-hit rate of the full collection: about 6.6%.
# FBA Mtb inh: inhibits M. tuberculosis FBA enzyme; P9WQA3; purified M. tuberculosis FBA, fluorescence read-out; inhibition, % at 1 µM; 2.3% of 360,000 active; AID 588726; in the data active = inhibition above about 27%
# Target sequence (P9WQA3 whole entry, looked up): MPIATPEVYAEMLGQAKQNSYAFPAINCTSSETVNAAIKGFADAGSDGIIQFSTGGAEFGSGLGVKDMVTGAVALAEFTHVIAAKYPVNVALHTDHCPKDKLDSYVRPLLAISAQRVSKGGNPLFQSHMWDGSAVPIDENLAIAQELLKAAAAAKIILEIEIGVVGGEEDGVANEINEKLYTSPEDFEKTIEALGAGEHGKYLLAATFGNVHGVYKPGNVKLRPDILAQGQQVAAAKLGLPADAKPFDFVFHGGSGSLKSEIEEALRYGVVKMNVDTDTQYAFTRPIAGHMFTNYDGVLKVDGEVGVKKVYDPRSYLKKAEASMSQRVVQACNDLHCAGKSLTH
# BoNT-F LC inh: inhibitors of Botulinum neurotoxin F light chain protease. 0.22% of 360,000 active. inhibition, % at 10 µM. Multiplex microsphere protease cleavage assay, flow cytometry. AID 588497; in the data active = inhibition above about 35%, passing the limit was not always enough; inconclusive = no clear call, values can overlap the other calls
# BoNT A protease: inhibitors of Botulinum neurotoxin A light chain protease; 0.17% of 360,000 active; inhibition, % at 10 µM; AID 588499; multiplex microsphere protease substrate cleavage, flow cytometry
# Autofluor counter: compound fluorescence in toxin protease inhibitor counterscreen | compound autofluorescence counterscreen, microsphere flow cytometry; stronger effect = higher value | fluorescence intensity (concentration not given with the values) | 3.1% of 360,000 active | AID 624483; in the data active = fluorescence intensity above about 16000; inconclusive = no clear call, values can overlap the other calls
# GDH-TPI counter: counter-screen for M. tuberculosis FBA inhibitors: GDH-TPI coupled enzymes; GDH-TPI coupled enzyme counterscreen, NADH absorbance; inhibition, % at 4.8 µM; 1.2% of 360,000 active; AID 588335; in the data active = inhibition above about 30%
# Anthrax LF prot: inhibitors of Bacillus anthracis lethal factor protease; multiplex microsphere protease cleavage assay, LF; inhibition, % at 10 µM; 0.12% of 360,000 active
# Numbers stand for hits; . = inactive; ? = inconclusive; / = no result shown; + = active, no number. Rule as the data show it, unless noted: active = inhibition above about 30%; inconclusive = no clear call, values can overlap the other calls; inactive = below that.
SMILES,FBA Mtb inh,BoNT-F LC inh,BoNT A protease,Autofluor counter,GDH-TPI counter,Anthrax LF prot
COc1ccccc1/C=N/N1C(=O)c2cccc3cccc(c23)C1=O,.,.,.,.,34,.
CC1CCN(C(c2ccccc2)c2nnnn2C(C)(C)C)CC1 (stereo not drawn),.,.,.,.,.,.
Cc1ccc(NC(=O)CCn2ccc([N+](=O)[O-])n2)nc1,.,.,.,.,.,.
Cc1ccc(-c2nn(C)c(=O)c3ccccc23)cc1S(=O)(=O)N1CCCC1,.,.,.,.,.,.
Cc1ccc(-n2c3c(c(=O)[nH]c2=O)C(C(F)(F)F)(C(F)(F)F)NC(=O)N3)cc1,.,.,.,16132,.,.
O=C(CNS(=O)(=O)c1ccc(Br)cc1)N1CCOCC1,.,.,.,22354,.,.
O=C(CSc1ncccn1)NCc1ccccc1Cl,.,.,?,21734,.,.
Cc1cc(=O)oc2cc(OCC(=O)OCC(=O)Nc3ccc(C(N)=O)cc3)ccc12,.,.,.,.,.,.
FC(F)(F)c1cc(C(F)(F)F)n2nc(-c3sccc3-n3cccc3)cc2n1,.,.,.,22337,.,.
O=C(CCN1C(=O)/C(=C\C=C\c2ccccc2)SC1=S)Nc1ccccc1C(=O)O,.,.,.,.,.,.
CC(C)OC(=O)Nc1ccc2c(c1)N(C(=O)CCN1CCOCC1)c1ccccc1CC2,.,.,.,.,.,.
CN(C)c1ccc(/C=C/[N+](=O)[O-])cc1,.,48.1,50.2,.,.,.
O=C(Cn1cc(S(=O)(=O)N2CCN(c3ccccc3F)CC2)c2ccccc2c1=O)NCCCN1CCCCCC1,.,.,.,.,.,.
COc1cc(OC)cc(C(=O)NC(C(=O)Nc2ccc3nc(C)sc3c2)C(C)C)c1 (stereo not drawn),.,.,.,.,.,.
Cc1cc(=O)[nH]c2c1c(C)nn2C1CCCC1,.,.,.,18691,.,.
CC(C)CNC(=O)c1cccc(NC(=O)C(C)Oc2ccccc2)c1 (stereo not drawn),.,.,.,.,.,.
COc1cccc(CNCCSc2nnnn2C)c1OC,.,.,.,22850,.,.
S=c1[nH]ncn1/N=C/c1cccs1,.,.,.,.,.,.
O=C(O)CC(NNC(=O)c1ccccc1)C(=O)Nc1cccc([N+](=O)[O-])c1 (stereo not drawn),.,.,.,.,.,.
CCCCS(=O)CC(O)COCC (stereo not drawn),.,.,.,.,.,.
CC(=C/c1ccccc1)/C=N/NC(=O)c1cnccn1,.,.,.,.,42.6,.
COCOCCn1cc(CN2CCS(=O)(=O)N(Cc3ccc(-c4ccc(Cl)nc4)cc3)C(C(C)C)C2=O)nn1 (stereo not drawn),.,.,.,.,.,.
CC(=O)Nc1ccc2nc(NC(=O)COc3ccccc3C)sc2c1,.,.,.,.,.,.
O=C(NCc1cccs1)c1cc2c(s1)-c1ccccc1OC2,+,.,.,.,.,.
CN(C)c1ccc(-c2nc3ccccc3n2C)cc1,+,.,.,.,.,.
SMILES,FBA Mtb inh,BoNT-F LC inh,BoNT A protease,Autofluor counter,GDH-TPI counter,Anthrax LF prot
CC1C(=O)N(Cc2cn(CCC3OCCCO3)nn2)CCS(=O)(=O)N1Cc1ccc(-c2ccc(Cl)c(Cl)c2)cc1 (stereo not drawn),.,.,.,.,.,.
O=C(c1ccco1)N1CCN(C(=O)c2cc3c(s2)-c2ccccc2OC3)CC1,112.5,.,.,.,.,.
OC[C@@H]1CN(Cc2ccc(F)cc2)C[C@H](n2cnc3c(N4CCCC4)ncnc32)O1,.,.,.,.,.,.
CCC(C)NC(=O)CSc1nc2ccsc2c(=O)n1-c1ccc(OC)cc1 (stereo not drawn),.,.,.,.,.,.
CC(NS(=O)(=O)c1ccc(CCC(=O)NCc2cccnc2)cc1)c1ccccc1 (stereo not drawn),.,.,.,20378,.,.
CC(C)CC(CO)N1CCN(C(=O)c2ccc(C(C)(C)C)cc2)CCC1=O (stereo not drawn),.,.,.,.,.,.
C/C(=N\NC(=O)c1ccccc1)c1c(O)n(C2CCCCC2)c(=O)[nH]c1=O,.,.,.,.,38,.
CCOC(=O)C1=C(N)Oc2c(c(=O)[nH]c3ccccc23)C1c1ccccc1 (stereo not drawn),.,.,.,.,.,.
Cc1cc(C)c(C#N)c(OCC(=O)c2ccc(Br)cc2)n1,.,.,?,23283,.,.
O=C(CCn1cnc2ccccc2c1=O)Nc1cccc(Cl)c1,.,.,.,.,.,.
Fc1cccc(C[n+]2csc3ccccc32)c1,.,.,.,17119,.,.
Cc1c2c(n3c(nc4ccccc43)c1C#N)N(CCN(C)C)CC2,+,.,.,.,.,.
COc1ccccc1NC(=O)CN1C(=O)C(C)Oc2ccccc21 (stereo not drawn),.,.,.,22685,.,.
CC(/C=N/NC(=O)c1ccc(Br)cc1)=C\c1ccccc1,.,.,.,.,.,.
O=C(Nc1cccc(Cl)c1)c1cnn2cccnc12,.,.,?,23465,.,.
COCCN(CCOC)C(=O)c1cc2c(=O)n3ccccc3nc2s1,+,.,.,.,31.7,.
Cc1cc(C(=O)N2CCCCCC2)cs1,.,.,.,23371,.,.
COc1cc(C(=O)Nc2ccc(OCC(=O)N3CCOCC3)cc2C)cc(OC)c1OC,.,.,.,.,.,.
CC1CCC2(CC1)Nc1ccccc1C(=O)N2c1ccccc1 (stereo not drawn),.,.,.,.,.,.
COCCCNc1oc(-c2ccccc2OC)nc1C#N,+,.,.,.,40,.
CC1CC(C)CN(C(=O)COC(=O)c2ccc(Cl)nc2)C1 (stereo not drawn),.,.,.,.,.,.
CC1(C)CC(=O)c2c(O)cc(OCc3ccc(Br)cc3)cc2O1,.,.,.,22502,.,.
Cc1cc(C(=O)Nc2nnc(C(F)(F)F)s2)no1,.,.,.,22963,.,.
COc1ccc2cc(-c3ccccc3)c(=O)oc2c1,+,.,.,.,.,.
COc1ccc(C=C2C=C(C(C)(C)C)C(=O)C(C(C)(C)C)=C2)cc1OC,.,.,86,.,.,.
SMILES,FBA Mtb inh,BoNT-F LC inh,BoNT A protease,Autofluor counter,GDH-TPI counter,Anthrax LF prot
COC(=O)CNC(=O)c1c(-c2c(Cl)cccc2Cl)noc1C,.,.,.,23118,.,.
CCCCOC(=O)c1ccc(NC(=O)CSC2=Nc3ccccc3C3CC=NN23)cc1 (stereo not drawn),.,.,.,22279,.,.
O=C(Nc1nc2cc3c(cc2s1)OCO3)C1=COCCO1,.,.,.,.,42.3,.
O=S1(=O)CCN2C=Nc3sc4c(c3C2=N1)CCCC4,.,.,.,.,.,.
CCn1c(-c2cc(-c3ccc(C)cc3)nc3ccccc23)n[nH]c1=S,.,.,.,.,.,.
O=C1/C(=C/c2cccs2)N=C(c2cccs2)N1Nc1ccccc1,.,.,.,.,.,.
O=C(CN1CSCC1=O)N1CCN(S(=O)(=O)c2ccc(Cl)cc2)CC1,.,.,.,.,.,.
COc1ccc(-c2cc(C(=O)N3CCc4ccccc4C3)no2)cc1OC,.,.,.,21095,.,.
CCCn1nc(NC(=O)CC)c2cc3cccc(C)c3nc21,.,.,.,.,.,.
Cc1ccc(CCNC(=O)C2CC(=O)N(C3CCCCC3)C2)cc1 (stereo not drawn),.,.,.,.,.,.
Cc1cc(=O)n2nc(N3CCCC(C(=O)NCCCN4C(C)CCCC4C)C3)sc2n1 (stereo not drawn),.,.,.,.,.,.

# From PubChem BioAssay
